Assay outcomes from PubChem BioAssay.
Pf growth 48h = P. falciparum growth inhibition at 48 hours (one generation); AID 504832; P. falciparum luciferase growth in erythrocytes, 48 h; hit rate 5.9% among 310,000; Potency, µM (highest dose often 28.7 µM), without a hit: at the highest dose activity change, negative = inhibition, usual class: inhibitors; also: potency is read from the fitted curve at half-maximal effect
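Growth was read as firefly luciferase luminescence after a 48 h, 37 C, 5% CO2 exposure of compounds to reporter-bearing P. falciparum cultures (0.1% parasitemia, 2% hematocrit final) in Albumax-supplemented RPMI 1640.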
Pf growth 96h = P. falciparum growth inhibition at 96 hour, primary screen for plastid delayed-death inhibitors; Potency, µM (doses to about 28.7 µM), inactives show at the highest dose activity change, negative = inhibition, most hits filed as inhibitors; hit rate 6.9% among 320,000; P. falciparum luciferase reporter growth, 96 h; also: potency is read from the fitted curve at half-maximal effect
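Infected RBCs, 2% Hct / 0.05% parasitemia final; luciferase-reporter P. falciparum; cpd 96 h, 37 C, 5% CO2; luciferase detection reagent; luminescence.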
LASV entry inh = blocks Lassa virus binding to or entry into cells. Lassa virus pseudotype entry inhibition, cell reporter. Potency, µM (titrated, usually from 37.9 µM), for inactives: top-dose activity change, negative = inhibition, hits mostly inhibitors. hit rate 1.2% among 300,000; calls by dose curve; tested in HEK293 cells; also: potency is read from the fitted curve at half-maximal effect; nearly all actives have a fitted effect of over 50% in size
MARV entry inh = blocks Marburg virus binding to or entry into cells | Marburg virus pseudotyped entry inhibition, cell reporter | Potency, µM (series often up to 37.8 µM), inactives show at the highest dose activity change, negative = inhibition, actives largely listed as inhibitors | hit rate 1.8% among 300,000; calls by dose curve; tested in HEK293 cells; also: potency is read from the fitted curve at half-maximal effect
HCMV antiviral = inhibitors of human cytomegalovirus. activity change, negative = inhibition, % at 57.5 µM. HFF cells, HCMV-luciferase reporter, 72 h; hits give low values. AID 1259415. hit rate 4.5% among 410,000; in the data active = activity change below about -60%; inconclusive = no clear call, values can overlap the other calls; inactive = above about -39%
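Screen run at 2 compound doses on HFFs infected with reporter HCMV, MOI 1 PFU/cell. Luciferase activity from cell lysates at 72 h post infection gave inhibition relative to buffer-only and Salinomycin wells.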
HCV inhibitor = HCV inhibition. hit rate 3.4% among 340,000. Huh7.5.1 HCVcc-Cre infection, luciferase reporter, 44 h. Potency, µM (doses to about 41.8 µM), for inactives: top-dose activity change, negative = inhibition, usual class: inhibitors; also: potency is read from the fitted curve at half-maximal effect
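HCVcc-Cre virus at an moi near 0.5 was added right after compound to cells cultured 4 h from seeding (1,000 cells/well). Luciferase activity was determined 44 h later, 15 min after substrate addition at RT.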
An asterisk follows results filed as active; ? = inconclusive; · = not tested or not shown; ! = not active in a repeat; [ ] = remark or other dose. Sampled rows, rich in hits. Any-hit rate of the full collection: about 14%. Unless noted, calls follow the shape of the dose curve; as a rule, active = well fitted inhibition curve with a large enough effect; inconclusive = small, poorly fitted or top-dose-only effect, or another doubt; inactive = no such curve, though single readings can be large or run the other way. % is scaled to controls: 0 for no effect and ±100 for the full control effect.

SMILES | Pf growth 48h | Pf growth 96h | LASV entry inh | MARV entry inh | HCMV antiviral | HCV inhibitor
COc1cc(NC(=O)c2ccccc2)c(OC)cc1NC(=O)Cc1ccc(F)cc1 | ? | ? | ? | -24% | -25 | ?
CCOC(=O)C1CSCCS(=O)(=O)N1Cc1cccc(Cl)c1 (configuration not stated) | · | · | · | · | 14 | ·
CCCC1O[C@@H]2C[C@H]3[C@@H]4CCC5=CC(=O)C=C[C@]5(C)[C@H]4[C@@H](O)C[C@]3(C)[C@]2(C(=O)CO)O1 (some centres not stated) | 4.1µM* | 2.3µM* | ? | 9.2µM* | 38 | 1%[8.37 µM]
CCOc1ccccc1NC(=O)C(NS(=O)(=O)c1ccc2c(c1)CCC(=O)N2)c1ccccc1 (configuration not stated) | · | · | ? | 7%[46.1 µM] | 0 | ·
COc1ccc(-c2cc(C(=O)N3CCOCC3)c3ccccc3n2)cc1OC | ? | 20% | 5%[46.1 µM] | 3% | 6 | 12%
O=C1C2=C(Nc3ccccc3SC2c2ccc(C(F)(F)F)cc2)c2ccccc21 (configuration not stated) | · | · | ? | ? | -99* | ·
Nc1nc2cc(S(=O)(=O)NC3=NCCCCC3)ccc2s1 | ? | ? | · | · | -22 | -3%
CC(C)C(=O)N1CCN(c2ccc(NC(=S)NC(=O)c3cc4ccccc4o3)cc2)CC1 | 0% | 5.2µM* | ? | ? | -36 | -29%
CC1=CC(C)(C)N(C(=O)C(C)N2C(=O)c3ccccc3C2=O)c2c(C)cc(C)cc21 (configuration not stated) | 10µM* | · | · | -4% | · | 0%
COc1ccc(C(C(=O)NC2CCCC2)N(C(=O)c2ccoc2C)c2ccc(C)c(C)c2)cc1 (configuration not stated) | ? | 1µM* | ? | ? | -39 | -25%
CC(=O)c1ccc(OCc2cc(C(=O)N3CCCCC3c3cccnc3)no2)cc1 (configuration not stated) | ? | 19% | -16% | -26% | 6 | ?
COc1ccc(S(=O)(=O)N2CCC(C(=O)NCC3CCCO3)CC2)cc1C (configuration not stated) | 13% | 33% | 0% | 4% | 2 | 15%
O=C(NCc1ccc(F)cc1)c1cc2n(n1)CCCN(Cc1ccc(F)cc1)C2=O | · | · | · | -2%[46.1 µM] | -7 | ·
O=C(CN1CCCC1c1cccs1)Nc1cc(S(=O)(=O)N2CCCCC2)ccc1Cl (configuration not stated) | · | · | · | · | ? | 5µM*
Cc1ccc(C)c(NC(=S)N2CCN(S(=O)(=O)c3ccccc3)CC2)c1 | ? | ? | 4% | -10% | -71* | 12%
COc1ccccc1N1CCN(c2nc(-c3ccccc3)cc(C(F)(F)F)n2)CC1 | 6% | ? | 7% | 1% | -21 | ?
O=C(COc1ccccc1)Nc1ccc(OC(F)(F)C(F)F)c(NC(=O)COc2ccccc2)c1 | · | ? | ? | ? | 58 | ?
COc1ccc(CN([C@H](C)CO)S(=O)(=O)N(Cc2ccccc2)[C@H](CO)C(C)C)cc1 | ? | ? | · | · | -10 | ?
COc1ccc(S(=O)(=O)N2CCC(C(=O)N3CCc4ccccc4C3)CC2)cc1 | ? | 12% | -17% | -22% | -3 | -6%
COc1cc(C)c(C)cc1S(=O)(=O)N1CCN(Cc2ccccc2)CC1 | ? | 19% | 1% | -17% | -62* | 5%
O=C(Nc1nc(-c2ccc(S(=O)(=O)N3CCOCC3)cc2)cs1)c1ccccc1 | 8.3µM* | 8.3µM* | ? | 4µM* | -91* | 7.9µM*
CCOc1ccc(OCCNC(=O)c2oc3ccccc3c2COC)cc1 | ? | -8% | -12% | -22% | -36 | ?
O=S(=O)([N-]c1nc2ccccc2nc1-[n+]1ccccc1)c1ccc(Cl)cc1 | -6% | 127% | 1% | 0% | -62* | 24%
CCCn1c(=N)n(CC(O)c2ccco2)c2ccccc21 (configuration not stated) | 9% | -10% | -1% | ? | 46 | 8%
CCOC(=O)C1CCCN(c2c(N3CCC(N4CCCCC4)CC3)c(=O)c2=O)C1 (configuration not stated) | · | -8% | · | -3% | -23 | 11%
SMILES | Pf growth 48h | Pf growth 96h | LASV entry inh | MARV entry inh | HCMV antiviral | HCV inhibitor
O=C(NCc1ccccc1Cl)C1CCN(S(=O)(=O)c2ccc(N3CCCC3=O)cc2)CC1 | ? | 9.3µM* | · | · | -18 | -4%
Cc1cc(C(=O)N[C@H](c2ccccc2)[C@@]2(C)C[C@@H]2[C@@H](C)C(=O)Nc2ccc3ccccc3c2)n(C)n1 | 2.6µM* | 3.7µM* | ? | ? | -15 | ?
Cn1c(SCc2ccc(Br)cc2)nnc1-c1cccs1 | ? | ? | ? | -23% | -36 | ?
CN(C)CCNC(=O)/C(=C/c1ccc(-c2cccc(Cl)c2)o1)NC(=O)c1ccccc1 | 13µM* | 13% | ? | 8.2µM* | 12 | 11µM*
CCc1c(C)nc(SCC(=O)CC(=O)OC(C)C)c(C#N)c1C | ? | 1% | 11% | 0% | -4 | 1%
O=C(Nc1ccc(OCC(F)(F)C(F)F)c(C(F)(F)F)c1)c1ccccc1O | 2.1µM* | 3.7µM* | ? | ? | -97* | 6.3µM*
CC(C)OCCCNC(=O)c1ccc(NC(=O)C2CCCO2)cc1 (configuration not stated) | 16% | ? | 3% | ? | 38 | 3%
COc1cccc(CCNC(=O)c2cc(COc3cccc(OC)c3)on2)c1 | · | · | · | · | 2 | ·
Cc1ccc(OCc2cc(C(=O)N(C)Cc3cc(C4CC4)n[nH]3)no2)cc1C | -5% | -6% | · | · | ? | -24%
COc1ccccc1OCC(=O)NNC(=O)Nc1ccccc1 | · | · | 1% | 4%[46.1 µM] | 24 | 5%
C[N+]12CCCCC1C(COC(=O)c1ccc3c(c1)OCO3)CCC2 (configuration not stated) | 9.3µM* | · | -13% | 4% | 4 | 4%
O=C1COc2cc(S(=O)(=O)NCc3ccco3)c(Cl)cc2N1 | ? | -5% | 10%[46.1 µM] | · | 24 | ·
CCOC(CNC(=O)c1cccn2c(=O)c3c(C)c(C)sc3nc12)OCC | 6.6µM* | 13µM* | · | · | ? | 2%
CCN(CC)C(=O)Cn1cc(S(=O)(=O)CC(=O)Nc2ccc(C(N)=O)cc2)c2ccccc21 | -7% | ? | · | · | -19 | 0.56µM*
CC1(C)CC(=O)C2=C(C1)N(c1ccccc1)C(N)=C(C#N)C2c1cccnc1 (configuration not stated) | ? | 13µM* | -9% | -1% | -18 | 34%
COc1cc(C(O)c2nc(C(=O)NCCN3CCOCC3)cs2)cc(OC)c1OC (configuration not stated) | · | · | · | · | -18 | ·
COC(=O)C1=C(C)N(Cc2ccccc2)C(=NCC2CC2)N[C@H]1c1ccccc1 | 9.3µM*! | 24% | · | · | -26 | 0%
COc1cccc(N2CCN(c3ccc4nnc(CCC(=O)N5CCC(C)CC5)n4n3)CC2)c1 | 8.3µM* | 29% | ? | 0%[46.1 µM] | -38 | 1%
